Active and inactive are the calls of the source. Unless noted, no rule for the calls is given here.
Tests used:
[1] = HepG2 liver cancer cell viability effects, profiling panel, resazurin fluorescence, 24 h, PK04 Diversity Set (AID 1172); details: higher = more signal
[2] = basal S. cerevisiae growth modulation, no modifier, primary screen, OD600, strain BY4716, 24 h, basal condition (AID 1173); details: OD600, 24 h, higher = more signal, called active from +8 up or from −8 down
[3] = MM1S myeloma cell viability, profiling panel, resazurin fluorescence, basal, 24 h, PK04 Diversity Set (AID 1174); details: higher = more signal, called active from +8 up or from −8 down;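 also: MM1S multiple myeloma cell line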
[4] = biological target: Dihydroorotate dehydrogenase (quinone), mitochondrial (Plasmodium falciparum (isolate 3D7)) (UniProt Q08210); experiment: PfDHODH enzyme inhibitors, primary screen, biochemical, C-terminal His tag, absorbance 600 nm (AID 1175); details: DCIP absorbance 600 nm, higher = more signal, called active from +8 up or from −8 down;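 also: recombinant parasite enzyme with a five histidine tag at its C terminus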
[5] = P. aeruginosa biofilm formation inhibitors, primary screen, strain PAO1, LB-PBS medium, absorbance 600 nm (AID 1176); details: P. aeruginosa PAO1 growth/biofilm, A600, 12 h; higher = more signal
[6] = S. cerevisiae RM11-1a growth modifiers, primary screen, strain RM11-1a, OD600, basal, 24 h (AID 1177); details: OD600, 24 h, higher = more signal, called active from +8 up or from −8 down;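 also: cultures grown under basal conditions with no added stressor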
[7] = E. coli acrAB mutant growth effects, primary screen, E. coli filamentation inducers, strain DRC39, OD650, 24 h (AID 1178); details: higher = more signal, called active from +8 up or from −8 down;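 also: growth measured as culture turbidity by optical density at 650 nm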
[8] = E. coli acrAB mutant growth effects, primary screen, E. coli filamentation inducers, strain DRC39, OD650, 48 h (AID 1179);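 also: screen aims at cell division blockers that make cells filament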; details: E. coli DRC39 delta-acrAB growth, higher = more signal, called active from +8 up or from −8 down
[9] = RPMI8226 myeloma cell viability, profiling panel, resazurin fluorescence, basal, 24 h, PK04 Diversity Set (AID 1180); details: higher = more signal;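 also: RPMI8826 multiple myeloma cell line at 5000 cells per well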
[10] = biological target: E3 ubiquitin-protein ligase XIAP (Homo sapiens) (UniProt P98170); experiment: XIAP binders, primary screen, biophysical, small-molecule microarray, fluorescence 635 nm (AID 1181); details: small-molecule microarray binding, higher = more signal;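 also: score merges 667 nm emission and signal to noise over triplicate slides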
[11] = test system: XIP peptide (Xip251-270) binding; experiment: small-molecule binders of XIP peptide, primary screen, biochemical, small-molecule microarray, fluorescence 635/667 nm, 0.1 µg/mL protein (AID 1182); details: fluorescent protein binding, 635 nm, higher = more signal, called active from +8 up or from −8 down
XIP peptide (Xip251-270) = experiment: small-molecule binders of XIP peptide, primary screen, biochemical, small-molecule microarray, fluorescence 635/667 nm, 0.5 µg/mL protein (AID 1183); details: small-molecule microarray binding, fluorescence 635 nm; higher = more signal
[12] = Plasmodium falciparum growth inhibition, primary screen, strain 3D7, DAPI fluorescence, 100 nL (AID 1184);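 also: parasites grown inside human red blood cells in medium with human serum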; details: P. falciparum 3D7 growth, 3 d, higher = more signal
[13] = biological target: Homeobox protein Hox-A13 (Mus musculus) (UniProt Q62424); experiment: inhibitors of HoxA13-DNA binding, primary screen, biochemical, fluorescence polarization, labeled oligonucleotide (AID 1185); details: 15 min, higher = more signal, called active from +8 up or from −8 down
[14] = inhibitors of hydroxyurea-induced Chk1 phosphorylation, primary screen, imaging, HeLa, phospho-Chk1 antibody, percent positive cells (AID 1186); details: hydroxyurea-induced phospho-Chk1 immunofluorescence imaging, higher = more signal
[15] = inhibitors of hydroxyurea-induced Chk1 phosphorylation, primary screen, imaging, HeLa, phospho-Chk1 nuclear intensity (AID 1187); details: hydroxyurea-induced phospho-Chk1 immunofluorescence imaging, higher = more signal

Chain of Dihydroorotate dehydrogenase (quinone), mitochondrial (Plasmodium falciparum (isolate 3D7)) (Q08210 whole entry, looked up): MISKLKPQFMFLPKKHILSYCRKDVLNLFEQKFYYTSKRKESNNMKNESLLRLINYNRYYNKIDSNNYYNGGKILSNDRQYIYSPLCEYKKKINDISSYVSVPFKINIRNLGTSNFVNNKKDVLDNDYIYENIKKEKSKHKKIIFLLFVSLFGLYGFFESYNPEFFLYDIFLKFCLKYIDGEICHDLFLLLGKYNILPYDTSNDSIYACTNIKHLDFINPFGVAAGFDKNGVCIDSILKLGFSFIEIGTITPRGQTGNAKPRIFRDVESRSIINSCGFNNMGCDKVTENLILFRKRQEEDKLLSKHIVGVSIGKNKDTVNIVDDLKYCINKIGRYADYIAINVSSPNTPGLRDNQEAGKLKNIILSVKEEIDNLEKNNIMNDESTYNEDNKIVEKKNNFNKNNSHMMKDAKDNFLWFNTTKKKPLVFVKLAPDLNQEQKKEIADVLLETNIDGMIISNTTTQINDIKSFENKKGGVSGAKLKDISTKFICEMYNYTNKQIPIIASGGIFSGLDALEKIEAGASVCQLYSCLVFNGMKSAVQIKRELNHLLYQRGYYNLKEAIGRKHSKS
Chain of E3 ubiquitin-protein ligase XIAP (Homo sapiens) (P98170 whole entry, looked up): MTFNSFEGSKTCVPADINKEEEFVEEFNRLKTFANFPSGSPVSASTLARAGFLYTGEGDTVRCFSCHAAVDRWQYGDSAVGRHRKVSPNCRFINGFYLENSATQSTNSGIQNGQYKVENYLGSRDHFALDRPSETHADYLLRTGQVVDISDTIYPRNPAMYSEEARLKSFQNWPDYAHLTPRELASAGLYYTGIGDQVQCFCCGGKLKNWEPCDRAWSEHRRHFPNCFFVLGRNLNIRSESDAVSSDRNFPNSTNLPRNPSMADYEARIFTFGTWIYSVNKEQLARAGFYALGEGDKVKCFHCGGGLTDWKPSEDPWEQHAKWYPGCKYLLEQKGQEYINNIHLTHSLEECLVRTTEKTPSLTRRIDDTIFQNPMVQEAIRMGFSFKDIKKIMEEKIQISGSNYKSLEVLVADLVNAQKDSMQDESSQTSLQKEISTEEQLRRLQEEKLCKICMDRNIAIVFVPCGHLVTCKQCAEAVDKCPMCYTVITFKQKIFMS
Chain of Homeobox protein Hox-A13 (Mus musculus) (Q62424 whole entry, looked up): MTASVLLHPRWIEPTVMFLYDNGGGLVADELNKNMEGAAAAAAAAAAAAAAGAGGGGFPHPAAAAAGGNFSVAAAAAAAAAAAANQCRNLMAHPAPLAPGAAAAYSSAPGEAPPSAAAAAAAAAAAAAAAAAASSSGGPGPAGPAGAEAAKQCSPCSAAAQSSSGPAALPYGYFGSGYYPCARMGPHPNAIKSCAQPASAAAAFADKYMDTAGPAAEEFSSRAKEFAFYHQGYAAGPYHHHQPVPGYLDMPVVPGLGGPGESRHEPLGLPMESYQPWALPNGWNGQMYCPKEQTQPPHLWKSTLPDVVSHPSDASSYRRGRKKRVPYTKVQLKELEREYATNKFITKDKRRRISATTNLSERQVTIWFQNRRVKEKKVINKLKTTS

Row | SMILES | z-score [1] | z-score [2] | z-score [3] | composite z-score [4] | z-score [5] | z-score [6] | z-score [7] | z-score [8] | z-score [9] | composite z-score [10] | composite z-score [11] | composite z-score (XIP peptide (Xip251-270)) | z-score [12] | z-score [13] | z-score [14] | z-score [15]
1 | C=C[C@H](COC(C)=O)N(C(=O)OC(C)(C)C)S(=O)(=O)c1ccc(Br)cc1 | 0.738 | -0.705 (inactive) | -0.76 (inactive) | -0.0237 (inactive) | -0.621 (inactive) | 0.625 (inactive) | 0.623 (inactive) | 0.386 (inactive) | -0.17 | 0.137 | 0.252 (inactive) | -0.263 | 1.18 | -2.87 (inactive) | -0.255 (inactive) | 0.0038 (inactive)
2 | COc1ccc([C@H]2C[C@H]3C(Br)=C[C@@H]2C(=O)[C@]32CO2)cc1 | 0.158 | -6.22 (inactive) | -0.0566 (inactive) | 1.03 (inactive) | -0.647 (inactive) | 0.844 (inactive) | 1.75 (inactive) | 0.406 (inactive) | 0.869 | -0.0292 | -0.244 (inactive) | -0.22 | -0.518 | -0.444 (inactive) | 0.0297 (inactive) | -0.237 (inactive)
3 | COC(=O)C(CC#Cc1ccc2c(c1)[C@]1(C(=O)N2)[C@H](C(=O)O)[C@H]2C(=O)O[C@H](c3ccccc3)[C@H](c3ccccc3)N2[C@@H]1c1ccc(O)cc1)C(=O)OC | 0.0521 | 0.183 (inactive) | 0.395 (inactive) | -5.46 (inactive) | 1.03 (inactive) | 0.62 (inactive) | 0.569 (inactive) | -0.0012 (inactive) | -0.0124 | -0.165 | 0.12 (inactive) | 0.713 | 0.49 | -6.07 (inactive) | -0.287 (inactive) | -0.507 (inactive)
4 | C=C(COC)/C(=C/C[C@H](OC(=O)c1ccncc1)c1ccc(OCCO)cc1)c1cnc2ccccc2c1 | 0.444 | -0.309 (inactive) | -0.389 (inactive) | -3.5 (inactive) | 0.424 (inactive) | -0.401 (inactive) | -0.802 (inactive) | -0.679 (inactive) | -0.342 | -0.174 | 0.908 (inactive) | 0.791 | -2.77 | -4.16 (inactive) | 0.157 (inactive) | 0.313 (inactive)
5 | O=C1OCCC/C=C\[C@H]2OC34C=CCN(Cn5nnc6ccccc65)C(=O)[C@H]3N(CCCCCCO)C(=O)[C@@H]4C12 (stereo not given in full) | 1.14 | -1.45 (inactive) | 0.651 (inactive) | -0.332 (inactive) | 1.07 (inactive) | -1.16 (inactive) | 1.09 (inactive) | 1.18 (inactive) | 0.598 | -0.203 | -0.0221 (inactive) | -0.0976 | -0.395 | -4.38 (inactive) | -0.471 (inactive) | 0.832 (inactive)
6 | CCOC(=O)[C@H]1CC=C2CC1C(=O)N1CCC[C@@H]1[C@@H]2O[Si](C)(C)C(C)(C)C (stereo not given in full) | 0.706 | -14.4 (active) | 0.425 (inactive) | -0.458 (inactive) | 0.543 (inactive) | -0.335 (inactive) | 0.665 (inactive) | -0.17 (inactive) | 1.04 | -0.167 | -0.473 (inactive) | -0.216 | -0.575 | -5.97 (inactive) | -0.696 (inactive) | -0.559 (inactive)
7 | COCCOC(=O)N1C(=O)[C@@]2(c3cc(C#CC4=CCCCC4)ccc31)[C@H](C(=O)N1CCc3cc(OC)c(OC)cc3C1)[C@H]1C(=O)O[C@H](c3ccccc3)[C@H](c3ccccc3)N1[C@@H]2c1ccc(OCCO)cc1 | 0.149 | 1.18 (inactive) | 0.516 (inactive) | -0.352 (inactive) | 3.64 (inactive) | 1.38 (inactive) | 0.14 (inactive) | -0.316 (inactive) | 0.492 | -0.139 | 0.173 (inactive) | 0.383 | -2.09 | 3.59 (inactive) | 0.206 (inactive) | 0.631 (inactive)
8 | O=C1c2ccccc2[C@@]2(Cc3ccccc3N(CCN3CCOCC3)C2=O)[C@H](c2ccc(CO)cc2)N1Cc1ccccc1 | -0.864 | -0.187 (inactive) | 0.757 (inactive) | -4.94 (inactive) | 0.168 (inactive) | 0.167 (inactive) | 0.839 (inactive) | 1.61 (inactive) | 0.386 | -0.278 | -0.178 (inactive) | 0.206 | -0.119 | -0.421 (inactive) | -0.305 (inactive) | -0.0278 (inactive)
9 | C[C@@]1([C@@H](NC(=O)c2ccccc2)c2ccc(-c3ccccc3)cc2)C[C@H]1C1CCCCC1 | -1.32 | 1.14 (inactive) | -1.93 (inactive) | -0.712 (inactive) | 1.57 (inactive) | 0.0656 (inactive) | -1.59 (inactive) | -1.17 (inactive) | -0.675 | -0.117 | 0.192 (inactive) | -1.44 | -0.206 | -0.0623 (inactive) | 0.664 (inactive) | -0.296 (inactive)
10 | COc1ccc([Si](C)(C)[C@@H]2[C@@H](CC(=O)N3Cc4ccccc4C[C@H]3CO)O[C@]3(C(=O)N(C)c4c(Br)cc(C)cc43)[C@H]2C)cc1 | -2.26 | -1.5 (inactive) | -6.01 (inactive) | 0.961 (inactive) | 1.85 (inactive) | 1.7 (inactive) | 1.34 (inactive) | 1.01 (inactive) | -5.76 | -0.089 | -0.223 (inactive) | 0.565 | -2.35 | -4.06 (inactive) | -0.79 (inactive) | -0.12 (inactive)
